Measured values as given in PubChem BioAssay.
For some assays here: Results with a measured potency or affinity are listed apart. Inconclusive results are not listed. This is one part of the list. Calls of active or inactive are those of the source. Unless noted, how the calls were made is not given here.

Experiments:
[1] = RMG-1 ovarian cancer cell viability loss – cherry-pick, dose response (AID 687029;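 active means signal drop whose fitted half-maximal concentration is at most twice the top valid dose, in every test run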;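 further: cells exposed to compound for 96 hours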)
[2] = IOSE-T80 viability loss, PAX8-independent line – cell-based, cherry-pick, selectivity assay for PAX8 inhibitor project, dose response (AID 687032;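 active means fitted half-maximal concentration for viability loss no higher than twice the top valid dose, in every repeat run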;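 further: cells exposed to compound for 96 h before reading; 0% = neutral control wells and -100% = 2 µM mitoxantrone kill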)
[3] = toxicity toward immortalized ovarian surface epithelium – cell-based, plate reader, dry powder samples, cytotoxicity control for PAX8 inhibitor project, dose response (AID 743045);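 further: 0% = neutral control median and -100% = positive control median; more negative values mean more cell killing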
[4] = A2780 cell killing – plate reader, dry powder samples, cytotoxicity control, dose response (AID 743046);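 further: 0% = neutral control wells and -100% = cytotoxic reference compound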
[5] = OVCAR8 cell viability loss – plate reader, dry powder samples, PAX8 project, dose response (AID 743197)
[6] = IGROV1 cell killing – plate reader, dry powder samples, PAX8 inhibitor project, dose response (AID 743043);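 further: more negative means fewer viable cells or more cytotoxicity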
[7] = OVCAR-3 cell viability loss – plate reader, dry powder samples, PAX8 inhibitor project, dose response (AID 743044); conditions: max activity: at 35 µM, active compounds read low unless noted
[8] = general cell-killing toxicity readout – plate reader, dry powder samples, cytotoxicity control for PAX8 inhibitor project, dose response (AID 743021)
[9] = A549 cell cytotoxicity, dose response, cytotoxicity control, plate reader, cherry-pick, antagonist series (AID 743412);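 further: 0% = neutral control wells and -100% = positive control wells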
[10] = toxicity toward HepG2 liver cells – cell-based, plate reader, cherry-pick, antagonist series, cytotoxicity control, dose response (AID 743416);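 further: 0% = neutral control wells and -100% = positive control wells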
[11] = small-molecule DNA binding by polarization – biochemical, fluorescence polarization, cherry-pick, counter-screen for EWS/Fli inhibitor project, dose response (AID 720586;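 active means fitted curve reaches a 35% signal fall AC35 below twice the sample's top valid tested dose, actives reach about 48 µM in these data; inactive means the rest, including activity in the rising direction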;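 further: 0% = neutral control median and -100% = 10 µM mitoxantrone control median; lower polarization ratio signals compound binding to DNA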)
[12] = CMV-driven luciferase expression suppression in HEK293 – cell-based, luminescence, dry powder, counter-screen for Pax8 inhibitor project, dose response (AID 743020;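 active means signal-lowering compounds whose fitted half-maximal concentration is at or below twice the top tested dose in every run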;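 further: HEK293 cells stably expressing the CMV luciferase reporter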)

C[C@@H]1CCCCO[C@@H](CN(C)S(=O)(=O)c2ccccc2)[C@H](C)CN([C@H](C)CO)C(=O)c2cc(NC(=O)Nc3ccc(C(F)(F)F)cc3)ccc2O1
inactive: outcome [1] | outcome [2] | outcome [3] | outcome [4] | outcome [5]

C[C@H](CO)N1C[C@H](C)[C@@H](CN(C)Cc2ccc(C(F)(F)F)cc2)OCCCC[C@H](C)Oc2ccc(NS(=O)(=O)c3ccc(F)cc3)cc2C1=O
inactive: outcome [1] | outcome [2] | outcome [3] | outcome [5]

COc1ccc(S(=O)(=O)Nc2ccc3c(c2)C(=O)N([C@H](C)CO)C[C@H](C)[C@@H](CN(C)S(=O)(=O)c2ccc(Cl)cc2)OCCCC[C@H](C)O3)cc1
inactive: outcome [1] | outcome [2] | outcome [3]

COc1ccc(S(=O)(=O)Nc2ccc3c(c2)C(=O)N([C@@H](C)CO)C[C@@H](C)[C@H](CN(C)Cc2ccc(C(F)(F)F)cc2)OCCCC[C@H](C)O3)cc1
inactive: outcome [1] | outcome [2] | outcome [6] | max activity [7] -37.4% | outcome [3] | outcome [4] | outcome [5]

O=C(C1CC1)N1C[C@@H]2N[C@H](C1)C2c1ccc(-c2cccc(F)c2)cc1 (some centres undefined)
inactive: outcome [1] | outcome [2] | outcome [8] | outcome [4]

COc1ccc(S(=O)(=O)N(C)C[C@@H]2Oc3ccc(NC(=O)Nc4ccc(C(F)(F)F)cc4)cc3CC(=O)N([C@H](C)CO)C[C@@H]2C)cc1
inactive: outcome [1] | outcome [2] | outcome [8] | activity change, negative = cytotoxicity [4] -15.3% [at 8 µM]

Cc1ccc2nc(-c3ccc(Br)cc3)cn2c1
inactive: outcome [1] | outcome [2] | outcome [9] | outcome [10]

N#C[C@H]1[C@H](c2ccc(C#Cc3ccccc3F)cc2)[C@H](CO)N1C(=O)C1CCC1
inactive: outcome [1] | outcome [2] | outcome [6] | outcome [3] | outcome [4] | outcome [5]

COc1ccccc1S(=O)(=O)N(C)C[C@H]1Oc2cc(C#CCC3CCCC3)ccc2S(=O)(=O)N([C@@H](C)CO)C[C@H]1C
inactive: outcome [1] | outcome [2] | outcome [6] | max activity [7] 9.23% [at 16 µM, active compounds read low] | outcome [3] | outcome [4] | outcome [5]

COc1ccc(CN(C)C[C@@H]2OCCCC[C@H](C)Oc3ccc(NC(=O)Nc4ccc(C(F)(F)F)cc4)cc3C(=O)N([C@@H](C)CO)C[C@H]2C)cc1
inactive: outcome [1] | outcome [2] | outcome [6] | outcome [3]

C[C@@H]1CN([C@@H](C)CO)C(=O)Cc2cc(NC(=O)Cc3ccccc3)ccc2O[C@H]1CN(C)Cc1ccc(-c2ccccc2)cc1
inactive: outcome [1] | outcome [2] | outcome [6] | max activity [7] -33% | outcome [3] | outcome [4] | outcome [5]

C[C@H]1CCCCO[C@H](CN(C)S(=O)(=O)c2ccccc2)[C@@H](C)CN([C@@H](C)CO)C(=O)c2cc(NS(=O)(=O)c3ccc(Cl)cc3)ccc2O1
inactive: outcome [1] | outcome [2] | outcome [6] | outcome [3]

COc1ccc(NC(=O)N2CCCCN3[C@H](C2)[C@@H](c2ccc(C#Cc4ccccc4)cc2)[C@@H]3CO)cc1
inactive: outcome [1] | outcome [2] | outcome [6] | outcome [3] | outcome [4]

CCCC#Cc1ccc([C@H]2[C@@H](C#N)N(C(=O)C3CCCCC3)[C@H]2CO)cc1
inactive: outcome [1] | outcome [2] | outcome [6] | outcome [3]

Nc1ccc(-c2nc3ccc(C(=O)O)cc3s2)cc1
inactive: outcome [1] | outcome [2] | outcome [9] | outcome [10]

COc1ccccc1C#Cc1ccc([C@H]2[C@H](C#N)N(C(=O)C3CC3)[C@H]2CO)cc1
inactive: outcome [1] | outcome [2] | outcome [6] | outcome [3]

COc1cccc(C#Cc2ccc([C@H]3[C@@H](CO)N(C(=O)C4CCCCC4)[C@H]3C#N)cc2)c1
inactive: outcome [1] | outcome [2] | outcome [6] | outcome [3] | outcome [5]

C[C@H](CO)N1C[C@H](C)[C@@H](CN(C)Cc2ccc(C(F)(F)F)cc2)Oc2ccc(NS(=O)(=O)c3ccc(Cl)cc3)cc2CC1=O
inactive: outcome [1] | outcome [2] | outcome [3] | outcome [4]

CCCCCCCCn1c2c(c(=N)c3c1CCC3)CCCC2
inactive: outcome [1] | AC35 [11] | outcome [12] | outcome [8]

O=C(Nc1cccc(C(=O)O)c1)Nc1ccc2c(c1)OCO2
inactive: outcome [1] | outcome [2] | outcome [8] | outcome [9] | outcome [10]

O=C1CN(S(=O)(=O)Cc2ccccc2)C[C@H]2[C@H](c3ccc(C#Cc4ccc(F)cc4)cc3)[C@H](CO)N12
inactive: outcome [1] | outcome [2] | outcome [6] | outcome [3] | outcome [4] | outcome [5]

Cn1nnnc1Sc1ncnc2scc(-c3cccc(Br)c3)c12
inactive: outcome [1] | outcome [2] | outcome [8] | outcome [10]

C[C@@H]1CCCCO[C@H](CN(C)Cc2ccc(Cl)c(Cl)c2)[C@@H](C)CN([C@@H](C)CO)C(=O)c2cc(NS(=O)(=O)c3ccccc3)ccc2O1
inactive: outcome [1] | outcome [2] | outcome [3] | outcome [4] | outcome [5]

C[C@@H]1CN([C@H](C)CO)C(=O)c2cc(NS(=O)(=O)c3ccccc3)ccc2O[C@@H](C)CCCCO[C@H]1CN(C)Cc1ccc(C(F)(F)F)cc1
inactive: outcome [1] | outcome [2] | outcome [8] | outcome [4]

NS(=O)(=O)c1ccc(CCN2C(=O)/C(=C\c3ccc(Cl)cc3)SC2=S)cc1
inactive: outcome [1] | outcome [2] | outcome [8] | outcome [4]

COc1ccc(NC(=O)Nc2ccc3c(c2)C(=O)N([C@H](C)CO)C[C@H](C)[C@H](CN(C)Cc2ccc(C(F)(F)F)cc2)OCCCC[C@H](C)O3)cc1
inactive: outcome [1] | outcome [2] | outcome [3] | outcome [4]

CC(C)c1ccc(-c2nc3ccccc3s2)cc1
inactive: outcome [1] | outcome [12]

COc1ccc(C(=O)O/N=C(\N)c2ccccn2)cc1
inactive: outcome [1] | outcome [12]

COc1ccc(Oc2ccc(/C=C/C(=O)c3cccc(OC)c3)cc2[N+](=O)[O-])cc1
inactive: outcome [1] | outcome [12]

COc1ccc(OC)c(N(CCN2C(=O)c3ccccc3C2=O)C(=O)CCl)c1
inactive: outcome [1] | outcome [12]

C(=C\c1ccc(C2[C@@H]3CN(Cc4ccc5c(c4)OCO5)C[C@H]2N3)cc1)/c1ccccc1 (some centres undefined)
inactive: outcome [1] | outcome [12]

COc1ccc(N2C(=O)CC(Sc3nnnn3-c3ccc(F)cc3)C2=O)cc1 (centres undefined)
inactive: outcome [1] | outcome [12]

Cc1cccc(-n2ncc(Cl)c(Cl)c2=O)c1
inactive: outcome [1] | outcome [12]

C/C(=N\NC(=O)c1n[nH]c2c1CCC2)c1cccs1
inactive: outcome [1] | outcome [12]

OC(c1cc(-c2ccc(C(F)(F)F)cc2)nc(C(F)(F)F)c1)C1CCCCN1 (centres undefined)
inactive: outcome [1] | outcome [12]

CCC[C@@H](CN[C@@H](CNC)[C@H](C)CC)NCC1CCC(C(C)(C)C)CC1 (some centres undefined)
inactive: outcome [1] | outcome [12]

COc1ccccc1N(C(C)=O)C1=C(Cl)C(=O)c2ccccc2C1=O
inactive: outcome [1] | outcome [12]

C#CC(=O)N(c1ccc(OC)cc1OC)C(C(=O)NC1CCCC1)c1cccs1 (centres undefined)
inactive: outcome [1] | outcome [12]

COc1ccc(/C=C2\CN(Cc3ccccc3)C/C(=C\c3ccc(OC)cc3OC)C2=O)c(OC)c1
inactive: outcome [1] | outcome [12]

CC(C)=CCC/C(C)=C/CN1C(=O)N(c2ccc(F)cc2)[C@H]2C[C@@H](c3ccccc3)[C@@H](C)[C@@H](C(=O)N3CCOCC3)C[C@H]21
inactive: outcome [1] | outcome [12]

O=C(NCCc1ccccc1)C(c1cccs1)N(C(=O)CCl)c1ccc(Cl)cc1 (centres undefined)
inactive: outcome [1] | outcome [12]

Cc1ccc(C(=O)Nc2cnc3ccccc3c2)cc1
inactive: outcome [1] | outcome [12]

CC(C)Nc1ccc(Nc2ccnc3cc4ccccc4cc23)cc1
inactive: outcome [1] | outcome [12]

O=[N+]([O-])c1c(Nc2cccc(O)c2)cc(Cl)c2nonc12
inactive: outcome [1] | outcome [12]

COc1ccc(CN(C)C[C@H]2OCCCC[C@H](C)Oc3ccc(NC(=O)Nc4ccc(C(F)(F)F)cc4)cc3C(=O)N([C@@H](C)CO)C[C@H]2C)cc1
inactive: outcome [1] | outcome [12]

COc1ccc(N(Cc2cc3cc(OC)ccc3[nH]c2=O)S(=O)(=O)c2ccc(NC(C)=O)cc2)cc1
inactive: outcome [1] | outcome [12]

COC(=O)C1=C(C)N(Cc2ccc(C(F)(F)F)cc2)C(=NCc2ccccc2)NC1c1cccc(F)c1 (centres undefined)
inactive: outcome [1] | outcome [12]

NC1=C(Cl)C(=O)c2ccc(S(N)(=O)=O)cc2C1=O
inactive: outcome [1] | outcome [12]

CC(=O)N(C1=C(Cl)C(=O)c2ccccc2C1=O)C1CCCCC1
inactive: outcome [1] | outcome [12]

COc1cccc(/C=N/Nc2nc(Nc3ccc([N+](=O)[O-])cc3)nc(N3CCCC3)n2)c1O
inactive: outcome [1] | outcome [12]

CC(C)=CCNc1ncnc2c1c(C#N)cn2C1OC(CO)C(O)C1O (centres undefined)
inactive: outcome [1] | outcome [12] | outcome [8]

O=c1cc(C(Cl)(Cl)Cl)oc2c1ccc1ccccc12
inactive: outcome [1] | outcome [12] | outcome [8]

CS(=O)(=O)c1ccc(C(=O)OCC(=O)NCc2cccs2)cc1[N+](=O)[O-]
inactive: outcome [1] | outcome [12]

CCCCCCCN(C(=O)CCl)c1cccc(C)c1
inactive: outcome [1] | outcome [12]

CCOc1ccc(NC(=O)Nc2cccc(C(=O)O)c2)cc1
inactive: outcome [1] | outcome [12]

C=C1C(=O)[C@]23C[C@H]1CCC2[C@@]1(C)C(C[C@@H]3O)[C@](C)(C(=O)OC)CC[C@@H]1O (some centres undefined)
inactive: outcome [1] | outcome [12]

COc1cccc(-c2cnc3c(NC=O)cc(-c4ccc(OC)cc4OC)cn23)c1
inactive: outcome [1] | outcome [12] | outcome [8]

Cc1nc2c(=O)n(C)c(=O)n(C)c2nc1Cl
inactive: outcome [1] | outcome [12]

O=C(CCl)N=c1sccn1Cc1ccc(Cl)cc1Cl
inactive: outcome [1] | outcome [12]

CC(C)C(=O)N1CCN(c2ccc(NC(=O)c3ccc([N+](=O)[O-])o3)cc2Cl)CC1
inactive: outcome [1] | outcome [12] | outcome [8]

COc1cccc(N2CCN(c3ncnc4c3cnn4-c3ccc(C)cc3C)CC2)c1
inactive: outcome [1] | outcome [12]

C(=N\Nc1nc2ccccc2s1)/c1ccccn1
inactive: outcome [1] | outcome [12]

Cc1ccc(C(=O)O/N=C(\N)c2ccccn2)cc1
inactive: outcome [1] | outcome [12]

CCOC(=O)c1c2c(n(Cc3ccccc3)c1C)C(=O)C(=O)c1ccccc1-2
inactive: outcome [1] | outcome [12]

Cc1ccc(S(=O)(=O)c2ncccc2[N+](=O)[O-])cc1
inactive: outcome [1] | outcome [12]

CCSc1nsc(NC(=O)Nc2cccc(F)c2)n1
inactive: outcome [1] | outcome [12] | outcome [8]

Cc1cc(C)c(C(=O)/C=C/c2cccc3ccccc23)c(=O)[nH]1
inactive: outcome [1] | outcome [12] | outcome [8]
